The values that follow come from PubChem BioAssay (Tox21).

Results filed as inconclusive are left out. A number with no mark means an inactive call. Active and inactive are the calls of the source. Unless noted, the call rests on the fitted dose curve; in most records, active means well fitted curve in the direction sought with a large enough effect in the repeat runs; inconclusive means weak or mixed curves; inactive means no such curve, though single readings can be large; an effect the other way counts as inactive or inconclusive.

The nature of assay [1]: qHTS assay to identify small molecule antagonists of the vitamin D receptor (VDR) signaling pathway - cell viability counter screen (AID 743225). Further: nearly all actives have a fitted effect of over 50% in size. The essentials:
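Cytotoxicity toward the VDR-bla HEK 293T line was scored by ATP-based CellTiter-Glo luminescence, read in the wells already used for the beta-lactamase readout after 16 h compound treatment under 3 nM 1-alpha,25-dihydroxyvitamin D3 stimulation.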

Assay [2] can be described thus: qHTS assay to identify small molecule agonists of the NFkB signaling pathway - cell viability counter screen (AID 1159515; calls by dose curve; further: series mostly up to about 61 µM; nearly all actives have a fitted effect of over 55% in size). The essentials:
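Luminescence from CellTiter-Glo (30 min, room temperature) gives viability, measured in the same wells as the beta-lactamase reporter read. Cells were NFkB-bla ME-180, 2,000 per well, treated 5 hr with compounds.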
(qHTS replaces the single test concentration by a dilution series.)

The nature of assay [3]: qHTS assay to identify small molecule agonists of the endoplasmic reticulum stress response signaling pathway (AID 1159516; active means well fitted activation curve with a large enough effect in the signal ratio in the repeat runs, not every such curve was filed as active; the % refers to the signal ratio). In a few lines:
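Read-out is beta-lactamase cleavage of a FRET substrate (405 nm excitation; 460 and 530 nm emissions) in ESRE-bla HeLa cells after a 5 hr compound exposure at 37 C. Substrate incubation ran 2 hr at room temperature.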

Assay [4] in a line: qHTS assay to identify small molecule agonists of the endoplasmic reticulum stress response signaling pathway - cell viability counter screen (AID 1159517; calls by dose curve;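 further: HeLa cells carrying an ER stress response element beta-lactamase reporter; series mostly up to about 61 µM; nearly all actives have a fitted effect of over 50% in size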). In a few lines: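 Counter-screen wells were identical to the reporter wells. Cells were plated at 1,500 per well and dosed for 5 hr, then read for luminescence 30 min after CellTiter-Glo addition.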
Assay [5] is described as follows: qHTS assay to identify small molecule antagonists of the retinoid-related orphan receptor gamma (ROR-gamma) signaling pathway - cell viability counter screen (AID 1159520). Further: nearly all actives have a fitted effect of over 50% in size. In a few lines:
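Tet-on ROR gamma CHO cells were given compounds for 2 hr, then doxycycline hyclate at 1 uM final, and incubated 16 hr at 37 C. Viability was measured as ATP content by CellTiter-Glo luminescence.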

Assay [6] addresses Nuclear receptor ROR-gamma (Homo sapiens) (UniProt P51449). The assay is described as follows: qHTS assay to identify small molecule antagonists of the retinoid-related orphan receptor gamma (ROR-gamma) signaling pathway (AID 1159521;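 further: CHO cells with doxycycline inducible ROR-gamma driving an RORE luciferase reporter; top concentration of the series differs between compounds; nearly all actives have a fitted effect of over 50% in size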). In a few lines: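 Readout: ONE-Glo luciferase luminescence, 30 min at room temperature. System: Tet-on RORγ CHO, RORE-LUC. Sequence: compound 2 h, doxycycline 1 uM final, 16 h at 37 C.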

The nature of assay [7]: qHTS assay to identify small molecule agonists of the AP-1 signaling pathway - cell viability counter screen (AID 1159525; calls by dose curve; further: nearly all actives have a fitted effect of over 55% in size). The essentials:
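AP-1-bla ME-180 cells in Opti-MEM with 0.5% dialyzed FBS, compound exposure 5 h at 37 C in 15-point titration. Viability read in the same wells as ATP content by CellTiter-Glo luminescence, normalised to tetra-n-octylammonium bromide and DMSO controls.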

Assay [8] can be described thus: qHTS assay to identify small molecule agonists of the AP-1 signaling pathway (AID 1159526; calls by dose curve).
Assay [9] can be described thus: qHTS assay to identify small molecule agonists of the RXR signaling pathway - cell viability counter screen (AID 1159529). In a few lines:
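Tox21 10K compounds were tested for cytotoxicity against GeneBLAzer RXR-alpha HEK 293T cells grown in 2% charcoal-stripped FBS. Exposure lasted 16 hr at 37 C, 5% CO2; viability read by CellTiter-Glo luminescence.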

Assay [10] in a line: qHTS assay to identify small molecule antagonists of the retinoid acid receptor (RAR) signaling pathway - cell viability counter screen (AID 1159551). Further: nearly all actives have a fitted effect of over 35% in size. In a few lines: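 Luminescent ATP quantitation (CellTiter-Glo) gave cell viability in C3RL4 cells exposed to test chemicals for 6 h at 37 C alongside 1 uM final retinol.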
Assay [11] in a line: qHTS assay to identify small molecule antagonists of the retinoic acid receptor (RAR) signaling pathway (AID 1159552; further: nearly all actives have a fitted effect of over 50% in size). The essentials:
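Overnight-plated C3RL4 reporter cells get compound, then retinol to 1 uM final; plates sit 6 hr at 37 C, 5% CO2. A luciferase reagent is added and light output recorded after 30 min at room temperature.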

Assay [12] in a line: qHTS assay to identify small molecule agonists of the retinoic acid receptor (RAR) signaling pathway (AID 1159553). In a few lines: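 Luminescence from a RARE-driven luciferase reporter in C3RL4 cells served as the read-out, measured after 30 min with detection reagent at room temperature. Compounds in DMSO were applied for 6 hr at 37 C following overnight seeding.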
The nature of assay [13]: qHTS assay to identify small molecule antagonists of the estrogen related receptor (ERR) signaling pathway from Tox21 library - cell viability counter screen (AID 1224834). Further: nearly all actives have a fitted effect of over 30% in size. In a few lines:
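Fluorescence from CellTiter-Fluor gives the viability read-out, taken 30 min after reagent addition. Before that, ERR cells seeded 6 h earlier were incubated with compounds for 17.5 h at 37 C.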

Assay [14] has as its target Luciferin 4-monooxygenase (Photinus pyralis) (UniProt P08659). The experiment in a line: qHTS assay to identify small molecule inhibitors of firefly luciferase (AID 1224835). Further: nearly all actives have a fitted effect of over 25% in size. Further: potency means the concentration at half of the fitted maximal effect. The essentials:
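Biochemical qHTS: compounds run as interplate titrations against purified firefly enzyme, with D-luciferin and ATP each at its KM concentration. Light output recorded by CCD imaging.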

Assay [15] can be described thus: qHTS assay to identify small molecule agonists of the constitutive androstane receptor (CAR) signaling pathway - cell viability counter screen (AID 1224836). Further: series mostly up to about 92 µM; nearly all actives have a fitted effect of over 45% in size. In a few lines: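 Fluorescence from CellTiter-Fluor indicates live cells after 23 h exposure. The human hepatoma line expresses hCAR and a CYP2B6-2.2kb reporter. Incubation medium contains 0.75 uM PK11195 (final).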

Assay [16] in a line: qHTS assay to identify small molecule antagonists of the constitutive androstane receptor (CAR) signaling pathway - cell viability counter screen (AID 1224837). Further: series mostly up to about 92 µM; nearly all actives have a fitted effect of over 45% in size. The essentials: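 HepG2-CYP2B6-hCAR cells, 2500/well, 4 hr pre-incubation; compound titration, 15 conc.; CITCO 50 nM final; 23 hr, 37 C/5% CO2; CellTiter-Fluor, fluorescence intensity.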
The target of assay [17] is Nuclear receptor subfamily 1 group I member 3 (Homo sapiens) (UniProt Q14994). The assay is described as follows: qHTS assay to identify small molecule antagonists of the constitutive androstane receptor (CAR) signaling pathway (AID 1224838).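 Further: HepG2 cells stably expressing hCAR with CYP2B6 luciferase reporter stimulated by CITCO; nearly all actives have a fitted effect of over 40% in size.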 The essentials: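 HepG2-CYP2B6-hCAR cells; 4 h pre-incubation; cpd (15 conc) + CITCO 50 nM final; 24 h, 37 C/5% CO2; ONE-Glo, luminescence.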

Assay [18] shares this target. The experiment in a line: qHTS assay to identify small molecule agonists of the constitutive androstane receptor (CAR) signaling pathway (AID 1224839).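 Further: HepG2 cells stably carrying human CAR and a CYP2B6 luciferase reporter; series mostly up to about 92 µM; nearly all actives have a fitted effect of over 15% in size.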 The essentials: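 Stable hCAR/CYP2B6-2.2kb HepG2 line in DMEM with 10% FBS; compounds (15 concentrations) and 0.75 uM PK11195 final, 24 h at 37 C/5% CO2, then ONE-Glo luminescence after 30 min.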
The nature of assay [19]: qHTS assay to identify small molecule antagonists of the estrogen related receptor signaling pathway with the pleiotropic PPARgamma coactivator (PGC) from Tox21 10K library - cell viability counter screen (AID 1224840; active means well fitted cell-killing curve with a large enough effect in the repeat runs, not every such curve was filed as active; further: nearly all actives have a fitted effect of over 40% in size). The essentials:
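PGC/ERR cells, 2,000/well; 6 h pre-incubation 37 C/5% CO2; cpd in DMSO via pin tool; 17.5 h 37 C; CellTiter-Fluor, 30 min; fluorescence.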

Luciferin 4-monooxygenase (Photinus pyralis), sequence (P08659 whole entry, looked up): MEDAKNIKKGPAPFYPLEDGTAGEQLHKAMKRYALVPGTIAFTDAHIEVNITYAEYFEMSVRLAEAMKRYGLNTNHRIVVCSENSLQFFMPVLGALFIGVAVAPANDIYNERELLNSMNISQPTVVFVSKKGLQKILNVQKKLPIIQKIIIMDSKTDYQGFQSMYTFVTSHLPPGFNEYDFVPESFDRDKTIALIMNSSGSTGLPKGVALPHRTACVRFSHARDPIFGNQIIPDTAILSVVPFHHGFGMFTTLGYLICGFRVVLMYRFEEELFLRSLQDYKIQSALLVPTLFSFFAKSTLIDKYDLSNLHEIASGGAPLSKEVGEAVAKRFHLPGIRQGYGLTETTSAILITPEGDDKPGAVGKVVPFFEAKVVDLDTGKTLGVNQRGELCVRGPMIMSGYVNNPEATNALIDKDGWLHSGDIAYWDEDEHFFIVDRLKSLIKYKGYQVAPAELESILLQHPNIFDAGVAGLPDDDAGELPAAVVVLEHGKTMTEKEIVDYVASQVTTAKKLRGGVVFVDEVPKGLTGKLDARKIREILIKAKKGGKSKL
Nuclear receptor subfamily 1 group I member 3 (Homo sapiens), sequence (Q14994 whole entry, looked up): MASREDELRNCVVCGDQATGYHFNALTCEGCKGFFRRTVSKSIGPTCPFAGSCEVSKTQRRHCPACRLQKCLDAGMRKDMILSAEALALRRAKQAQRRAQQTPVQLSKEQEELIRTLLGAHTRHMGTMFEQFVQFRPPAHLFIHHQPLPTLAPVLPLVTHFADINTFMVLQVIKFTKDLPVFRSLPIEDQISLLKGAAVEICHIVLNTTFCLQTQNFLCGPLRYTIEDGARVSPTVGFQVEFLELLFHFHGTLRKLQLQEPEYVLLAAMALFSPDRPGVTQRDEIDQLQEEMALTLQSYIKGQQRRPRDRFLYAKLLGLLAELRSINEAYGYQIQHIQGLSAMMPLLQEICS

Take `CC(C)(C)C(=O)NCCCC(=O)O`: the call in assay [1], in assay [2], in [4], in assay [5], in assay [6] and in assay [7] was inactive. Besides, the result in [10], in [11], in assay [13], in assay [15], in [16] and in assay [17] was inactive. Moreover, in assay [19], the molecule was called inactive. The Potency result in [3], in assay [8], in assay [9], in [12], in [14] and in [18] was “inactive” each time.

Regarding `O=c1[nH]c(=O)c2cn[nH]c2[nH]1`, the outcome in assay [1], in assay [2], in assay [4], in assay [5], in assay [6] and in assay [7] was inactive. The call in assay [10], in assay [13], in assay [15], in assay [16], in assay [17] and in assay [19] was inactive. Moreover, the Potency result in [3], in assay [8], in assay [9], in [12], in [14] and in assay [18] was “inactive” in each case.

Turning to `CC(C)(Sc1cc(C(C)(C)C)c(O)c(C(C)(C)C)c1)Sc1cc(C(C)(C)C)c(O)c(C(C)(C)C)c1`, the outcome in assay [1], in [2], in assay [4], in [5], in [6] and in assay [7] was inactive. In addition, the molecule was called inactive in [10], in assay [11], in [13], in [15], in [16] and in [19]. Besides, the Potency result in [3], in [8], in assay [9], in assay [12] and in assay [14] was “inactive” throughout.

As for `Nc1ccc(C(=O)NCC(=O)O)cc1`, the molecule was classed as inactive in assay [1], in assay [2], in assay [4], in assay [5], in [6] and in [7]. The result in assay [10], in [13], in assay [15], in assay [16] and in assay [19] was inactive. For the same molecule, the Potency entry in [3], in [8], in [9], in assay [12] and in assay [14] was “inactive” in each case.

As for `CC(C)OCCO`, the outcome in assay [2], in assay [4], in assay [5], in [6], in assay [7] and in assay [10] was inactive. Further, the result in assay [11], in [13], in assay [15], in assay [16], in assay [17] and in assay [19] was inactive. Besides, the Potency entry in assay [3], in assay [8], in [9], in assay [14] and in [18] was “inactive” in each case.

For `CC(C)(C)OC(=O)c1ccccc1C(=O)O`, the result in assay [1], in assay [2], in assay [4], in assay [5], in assay [6] and in [7] was inactive. Moreover, the call in [10], in [11], in assay [15], in assay [16], in assay [17] and in assay [19] was inactive. Also, the Potency result in [3], in assay [8], in assay [9], in assay [12], in [14] and in assay [18] was “inactive” throughout.

`C=CCN1CCc2nc(N)sc2CC1`: the outcome in [1], in assay [2], in assay [4], in assay [5], in assay [6] and in assay [7] was inactive. Further, the molecule was called inactive in [10], in [11], in [13], in assay [15], in assay [16] and in assay [17]. Moreover, in assay [19], the outcome was inactive. Besides, the Potency entry in [3], in [8], in assay [9], in assay [14] and in [18] was “inactive” throughout.

Turning to `COc1cc2nc(N3CCN(C(=O)C4CCCO4)CC3)nc(N)c2cc1OC` (stereo not given), the molecule was called inactive in assay [2], in assay [4], in [5], in [6], in [7] and in assay [10]. Moreover, the molecule was classed as inactive in assay [11], in assay [15], in assay [16], in assay [17] and in [19]. Further, the Potency entry in assay [3], in assay [8], in assay [9], in [12] and in [18] was “inactive” each time. In addition, in assay [14], the Potency is 17.4 µM (active).
